Results filed as inconclusive are left out. Where a call stands in place of a potency, no number is given. The source made the active and inactive calls. The call rests on the fitted dose curve; in most records, active means well fitted cell-killing curve with a large enough effect; inconclusive means small, poorly fitted or top-dose-only effect, or effect the other way; inactive means no such curve, though single readings can be large or run the other way.
Test: Quantitative High-Throughput drug screen in 47 multiple myeloma cell lines against the NCATS MIPE library collection: OPM2_DSMZ cell viability assay (AID 1919872); further: nearly all actives have a fitted effect of over 30% in size
Details: OPM2 myeloma viability, CellTiter-Glo ATP luminescence, 48 h; series mostly up to 45.8 µM
Outline: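 Primary qHTS used for cherry-picking: cells at 500/well, library compounds for 48 h (37C, 5% CO2), luminescent ATP assay.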
With `O=C(CCc1ccc(O)cc1)c1c(O)cc(O)cc1O[C@@H]1O[C@H](CO)[C@H](O)[C@H](O)[C@H]1O` the Potency was 9.35 µM (active). With `COc1ccc(Cc2ccc(NC(N)=O)cc2)cc1-c1cccc(Cl)c1` the Potency was “inactive”. For `CC[C@]1(O)C[C@@H]2CN(CCc3c([nH]c4ccccc34)[C@@](C(=O)OC)(c3cc4c(cc3OC)N(C=O)[C@@H]3C45CCN4CC=C[C@](CC)([C@H]45)[C@@H](OC(C)=O)[C@]3(O)C(=O)OC)C2)C1` (some centres not stated), the Potency was 23.5 µM (active). With `COc1ccc2cc(-c3nc(-c4ccc(S(C)=O)cc4)[nH]c3-c3ccncc3)ccc2c1` (configuration not stated) the Potency was “inactive”. In the case of `CCOC1OC(=O)C[C@H]1NC(=O)[C@@H]1CCCN1C(=O)[C@@H](NC(=O)c1ccc(N)c(Cl)c1)C(C)(C)C` (some centres not stated), the Potency was “inactive”. With `Nc1ncnc2c1ncn2[C@@H]1O[C@H](CO)C[C@@H]1O` the Potency was “inactive”. In the case of `CC[C@@H]1C=C(C)C[C@H](C)C[C@H](OC)[C@H]2O[C@@](O)(C(=O)C(=O)N3CCCC[C@@H]3C(=O)O[C@H](C(C)=C[C@@H]3CC[C@H](Cl)[C@H](OC)C3)[C@H](C)[C@@H](O)CC1=O)[C@H](C)C[C@H]2OC`, the Potency was “inactive”. With `CC(C)C(=O)Oc1ccc(CO)cc1[C@H](CCN(C(C)C)C(C)C)c1ccccc1` the Potency was “inactive”. With `N#C[C@H]1C[C@H]2C[C@@H]2N1C(=O)[C@@H](N)C12CC3CC(CC(O)(C3)C1)C2` the Potency was “inactive”. With `O=C(O)C=Cc1ccc(O)c(O)c1` the Potency was “inactive”. For `CN[C@@H](C)C(=O)N[C@H]1CN(C(=O)CC(C)C)CC[C@H]2CC[C@@H](C(=O)NC(c3ccccc3)c3ccccc3)N2C1=O`, the Potency was “inactive”. With `Nc1ncnc2c1ncn2[C@@H]1O[C@@H](CO)[C@H](O)[C@H]1O` the Potency was “inactive”. In the case of `C[C@H](NC(=O)c1sccc1OCc1ccc(Cl)cc1)c1ccccc1`, the Potency was 18.7 µM (active). For `O=C(O)C(O)Cc1ccc(O)c(O)c1` (configuration not stated), the Potency was 11.8 µM (active). With `N#CC1(c2ccc(NC(=O)c3cccnc3NCc3ccncc3)cc2)CCCC1` the Potency was “inactive”. For `CC(C)(C)NC(=O)Nc1cccc(Nc2ncc(F)c(NC(C)(C)CO)n2)c1`, the Potency was 16.6 µM (active). In the case of `COCCCCC(=NOCCN)c1ccc(C(F)(F)F)cc1`, the Potency was 16.6 µM (active). For `COc1cccc(-c2cc(=O)c3ccccc3o2)c1N`, the Potency was “inactive”. With `NC1CCC(Nc2nc(Nc3ccc(C(=O)N4CCCCC4)cc3)c3ncn(-c4cccc(F)c4)c3n2)CC1` (configuration not stated) the Potency was “inactive”. With `Cc1cc(OCCCc2c(C(=O)O)n(Cc3cccnc3)c3c(-c4c(COc5ccc(N6CCN([S+](C)(=O)[O-])CC6)cc5)nn(C)c4C)cccc23)cc(C)c1Cl` the Potency was 10.5 µM (active). With `NC(=O)c1cnc(-c2ccc(C3(N)CCC3)cc2)c(-c2ccccc2)c1` the Potency was 20.9 µM (active). With `CCOC(CN1C(=O)[C@](CC(=O)Nc2ccc(C)cc2)(NC(=O)Nc2ccc(C)cc2)c2ccccc21)OCC` the Potency was “inactive”.
Potency means the concentration at half of the fitted maximal effect.
